# BioA inh: BioA (M. tuberculosis) enzyme inhibition; 0.096% of 360,000 active; purified M. tuberculosis BioA enzyme, plate reader; inhibition, % at 9.99 µM; in the data active means inhibition above about 40%; inconclusive means no clear call, values can overlap the other calls
# Mtb bLac sens: beta-lactam sensitization of Mtb H37Rv; M. tuberculosis H37Rv growth with meropenem, percent inhibition; inhibition, % at 25 µM; 0.27% of 330,000 active; AID 434955; call rule not given here;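 further: growth measured after seven days incubation then overnight dye step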
# PfHsp40 yeast: restores yeast growth despite PfHsp40 toxicity; growth rescue, % at 12.5 µM; AID 504582; S. cerevisiae expressing PfHsp40, growth rescue, ATP luminescence; 0.68% of 340,000 active; in the data active means growth rescue above about 28%, passing the limit was not always enough; inconclusive means no clear call, values can overlap the other calls;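 further: yeast W303a lacking pdr1 and pdr3 grown in galactose medium; growth measured after three days at 30 °C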
# ugtP null kill: growth inhibition of S. aureus ugtP deletion strain. growth inhibition, % (concentration not given with the values). 0.54% of 330,000 active. S. aureus RN4220 ugtP deletion, OD600 growth, 16 h; in the data active means growth inhibition above about 68%
# RN4220 kill: S. aureus RN4220 growth inhibition | inhibition, % (concentration not given with the values) | 0.33% of 330,000 active | OD600, 16 h; in the data active means inhibition above about 85%
# Hits are given with their value; - = inactive; ? = inconclusive; . = no result given. Sampled rows, rich in hits. Any-hit rate of the full collection: about 0.9%.
SMILES,BioA inh,Mtb bLac sens,PfHsp40 yeast,ugtP null kill,RN4220 kill
CC(=O)c1ccc(N2CCN(C(=O)c3cc(-c4ccc5c(c4)OCO5)nc4ccccc34)CC2)cc1,-,-,-,101,-
CN(C)CCn1nnnc1SCC1=C(C(=O)O)N2C(=O)C(NC(=O)Cc3csc(N)n3)C2SC1 (stereo not given),.,.,.,100,100
C=CCN1CCc2c(cc(O)c(O)c2Cl)C(c2ccccc2)C1 (stereo not given),-,-,46,-,-
COc1cc([N+](=O)[O-])cc(/C=N/NC(=O)c2cc(C)nc3ccccc23)c1O,.,-,32,.,.
CCNC(=O)[C@H]1[C@H](CO)[C@H]2Cn3c(ccc(-c4cccnc4)c3=O)[C@H]2N1Cc1ccc2c(c1)OCO2,-,.,.,.,.
COc1ccc(CN2C(CC(=O)O)c3cc(F)ccc3S2(=O)=O)cc1 (stereo not given),.,.,.,-,-
C[C@@H]1CN(c2c(F)c(F)c3c(=O)c(C(=O)O)cn(C4CC4)c3c2F)C[C@H](C)N1,-,.,-,96.6,95.8
CC(C)(C)c1ccc(C(=O)CC(=O)c2cc(Cl)ccc2O)cc1,-,-,-,98.4,100.1
Oc1ccc(-c2cc(-c3ccc(O)cc3)nc(-c3ccccc3)n2)cc1,-,-,-,100,97
O=C1NC(=S)S/C1=C\c1ccc(SCc2ccccc2)o1,-,-,-,89.5,92.8
Nc1nc(-c2ccc(-c3ccccc3)cc2)cs1,.,-,-,-,-
CC(C)CSC1=NSC2=NC(=O)/C(=C\c3cccs3)C(=N)N12,.,-,-,-,-
O=C1C=CC(=O)C2C1C1(Cl)C(Cl)=C(Cl)C2(Cl)C1(Cl)Cl (stereo not given),-,.,54,97,88
Cc1cc(C)cc(Nc2nc3ccccc3c(=O)[nH]2)c1,.,-,-,-,-
COc1cc2c(c(OC)c1OC)-c1ccc(O)c(=O)cc1[C@@H](N)CC2,-,-,352,-,-
ON=Cc1cc(Br)cc(Br)c1OCc1ccccc1,.,.,.,91,-
Cc1ccc(NS(=O)(=O)c2ccc(N3CCN(c4ccc(O)cc4)CC3)c([N+](=O)[O-])c2)c(C)c1,-,-,70,-,-
COc1cccc(-n2nnnc2SCC(=O)Nc2ccccc2OC)c1,-,-,-,-,-
Cc1cc(C(=O)COC(=O)c2cc(Cl)ccc2N)c(C)n1Cc1ccco1,.,-,-,99,-
O=C(Cc1ccncc1)N1CC[C@@H]2[C@H](CO)Nc3ccc(Br)cc3[C@@H]21,-,.,.,.,.
CC(C)(C)OC(=O)N1CCN(C(=O)C(Cc2ccc(O)cc2)n2cc(CCO)nn2)CC1 (stereo not given),.,.,.,-,-
O=C(C(Cc1ccccc1)NS(=O)(=O)c1ccc(Cl)cc1)N1CC[C@@]2(O)CCCCC2C1 (stereo not given in full),.,.,.,-,-
CCCSc1cc(N2CCN(C)CC2)nc(-c2ccc(OC)cc2)n1,.,-,-,100,-
CCCCc1cc(=O)oc2c(CN3CCCC3)c(O)ccc12,-,-,-,-,-
CCC(C)(C)c1ccc(OCCCC[n+]2ccc(C)cc2)c(C(C)(C)CC)c1,.,-,.,100.4,100.5
SMILES,BioA inh,Mtb bLac sens,PfHsp40 yeast,ugtP null kill,RN4220 kill
CCCCC(=O)NNC(=S)NC(=O)c1ccc([N+](=O)[O-])cc1,.,-,-,-,-
O=[N+]([O-])c1cccc2nc(-c3ccccc3)c(-c3ccccc3)nc12,-,-,-,97,-
O=C(CCCC(=O)Nc1cccc(Br)c1)NN=Cc1cc([N+](=O)[O-])ccc1O,.,.,.,-,88
O=C(CN(c1cccc(Br)c1)S(=O)(=O)c1ccccc1)N/N=C/c1cc([N+](=O)[O-])ccc1O,-,-,247,.,.
CC[C@@]12C(=O)N(c3cccc(F)c3)C(=O)N1C(c1ccc(Cl)cc1)C1C(=O)N(C3CCCCC3)C(=O)C12 (stereo not given in full),.,.,.,-,-
O=[N+]([O-])c1ccccc1-c1cc(-c2ccccc2O)n[nH]1,-,-,49,-,-
O=C(CCl)N1c2ccccc2Sc2c1ccc1ccccc21,-,.,-,100,94
O=C(Nc1ccc(N2CCOCC2)c(Cl)c1)c1ccc([N+](=O)[O-])o1,.,.,-,96.4,-
OCCC1CC(O)C(O)[C@@]2(OCCc3ccccc32)O1 (stereo not given in full),.,.,.,-,-
O=C(NCc1ccccc1)C1=C[C@@H](C2CC2)C[C@@H](OCc2ccc(CO)cc2)O1,-,-,55,.,.
CCCN1C(=O)C(=Cc2cc(C)n(C)c2C)SC1=Nc1ccc(OCC)cc1,.,.,.,-,-
COc1cc(OC)c(NC(=S)Nc2cc(Cl)cc(Cl)c2)cc1Cl,.,-,-,93,99

# From PubChem
